This is a sample that favours compounds with a hit; in the whole collection about 2.5% have one here.
NPR2 activator: GC-B (human) receptor activation. HEK293-GC-B cells, CNP EC30, cGMP TR-FRET; 0% at EC30 CNP, 100% saturating CNP. activation, % at 10 µM. 0.11% of 370,000 active;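 active = activation at 10 µM reaching about 35% in either raw or pattern-adjusted values, limit read from the data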
NPR1 activator: GC-A (human) enzyme activation; P16066; HEK293 GC-A cells, cGMP TR-FRET, EC30 ANP; 0% at EC30 ANP, 100% saturating ANP; activation, % at 10 µM; 0.14% of 370,000 active; in the data active = activation above about 40%
aDG glyco act: increases alpha dystroglycan glycosylation. Pro5-aDG cells, alpha-DG glycosylation AlphaScreen (IIH6); 0% Pro5, 100% B10-LARGE cell signal. activation, % at 10 µM. 0.22% of 360,000 active;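 active = activation of at least 8% versus controls, or a plate z-score of at least 8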;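 also: Pro5 are CHO cells carrying HIG-tagged alpha-DG that lacks glycosylation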
HSF1 inh: HSF1 inhibition | NIH3T3-HGL HSE-luciferase, MG132-induced, luminescence 8 h; active compounds read low | activity change, negative = inhibition, % at 7.5 µM (by protocol) | 0.77% of 300,000 active | AID 2098;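 active = more than half of replicate wells show activity change below -50%, luminescence cut by over half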;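 also: luciferase reports HSF-1 transcriptional activity via heat shock element; 0% = median of DMSO wells and -100% = zero luminescence signal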
DYRK1A inh: inhibitors of rat Dyrk1A kinase; Q63470; ADP-Glo luminescence, NFATc1 peptide; inhibition, % at 12.5 µM; 0.43% of 310,000 active; AID 504441; in the data active = inhibition above about 50%;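 also: plate controls were vehicle with enzyme for no effect and no enzyme for full effect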
HSF1 activator: increases HSF-1 driven luciferase reporter signal | 1.7% of 300,000 active | activation, % at 9 µM | NIH3T3-HGL HSF-1 luciferase reporter, MG132, 8 h; 100% = twice DMSO control signal;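 active = mean replicate activation of at least 50% with a set share of replicates each reaching 50%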;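 also: 0% = median of the neutral control wells and 100% = twice that signal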
The depositor's hits bear a star.

`O=C(Nc1ccc2c(c1)OCO2)c1ccccn1` gave NPR2 activator 0, NPR1 activator 1, aDG glyco act 0 and DYRK1A inh -2.
CCOC(=O)C1=NN(C(=O)COc2ccccc2)C(O)(c2ccc(Br)cc2)C1 (stereo unspecified) was read as NPR2 activator -2, NPR1 activator -8, aDG glyco act 0, HSF1 inh 212, DYRK1A inh -2 and HSF1 activator 290*.
Screening O=C(C1=C[C@@H](C2CC2)C[C@@H](OCc2ccc(CO)cc2)O1)N1CCN(Cc2ccccc2)CC1 returned NPR2 activator 1, NPR1 activator 1, aDG glyco act 0, HSF1 inh 87, DYRK1A inh -12 and HSF1 activator 104*.
Screening CCc1ccc2nc(N(CCCN(C)C)C(=O)c3ccc(C(=O)c4ccccc4)cc3)sc2c1 returned NPR2 activator -3, NPR1 activator -7, aDG glyco act 3, HSF1 inh -5, DYRK1A inh -3 and HSF1 activator -6.
`S=C(c1ccc(-c2ccc(Br)cc2)o1)N1CCOCC1` gave NPR2 activator 36*, NPR1 activator 28, aDG glyco act 0, HSF1 inh 24 and HSF1 activator 44.
`CCOC(=O)c1c(N2CCN(c3ccccc3)CC2)cc(C)nc1C` gave NPR2 activator -2, NPR1 activator 1, aDG glyco act 0, HSF1 inh -6, DYRK1A inh -1 and HSF1 activator -11.
Screening Cc1ccc[n+](CC(=O)Nc2ccc([N+](=O)[O-])cc2Cl)c1 returned NPR2 activator 5, NPR1 activator -1, aDG glyco act 0, HSF1 inh 27, DYRK1A inh -1 and HSF1 activator 67*.
O=C(Nc1cc(Cl)ccc1N1CCOCC1)c1cc2ccccc2o1 was read as NPR2 activator -9, NPR1 activator -4, aDG glyco act 0, HSF1 inh -3, DYRK1A inh -4 and HSF1 activator -2.
For Cc1cc(O)c(-c2cc(C(=O)Nc3cccnc3)[nH]n2)cc1C the results were NPR2 activator -3, NPR1 activator -5, aDG glyco act 0, HSF1 inh 33, DYRK1A inh -5 and HSF1 activator 64*.
For COc1cc(N=Nc2cccc(S(N)(=O)=O)c2)c2ccccc2c1N the results were NPR2 activator -1, NPR1 activator -33, aDG glyco act 0, HSF1 inh -2, DYRK1A inh 58* and HSF1 activator -26.
`CCc1ccc(NC(=O)c2cnn(-c3ccccc3)c2C2CCNCC2)cc1` gave NPR2 activator 5, NPR1 activator 0, aDG glyco act 0, HSF1 inh -5, DYRK1A inh 2 and HSF1 activator -23.
NC(=O)CCCn1c(C(=O)c2cc(Cl)c(N)c(Cl)c2)c2ccc([N+](=O)[O-])cc2[n+]1[O-] was read as NPR2 activator 58*, NPR1 activator -6, aDG glyco act 0, HSF1 inh 10, DYRK1A inh 7 and HSF1 activator 1.
`N#C/C(=C/c1ccc(O)cc1)C(=O)NCc1ccc(Cl)cc1` gave NPR2 activator -9, NPR1 activator 6, aDG glyco act 0, HSF1 inh 7, DYRK1A inh 3 and HSF1 activator 5.
Screening Cc1cc(NCCc2ccc(Cl)cc2)n2ncnc2n1 returned NPR2 activator 1, NPR1 activator 1, aDG glyco act 1, HSF1 inh 15, DYRK1A inh -1 and HSF1 activator 39.
`COc1ccc(C2c3[nH]c4ccccc4c3C[C@H]3C(=O)N(c4ccccc4C(=O)N4CCC(C(=O)O)CC4)C(=O)N23)cc1` (stereo partly specified) gave NPR2 activator 13, NPR1 activator 7, aDG glyco act 0, HSF1 inh 5, DYRK1A inh 0 and HSF1 activator 1.
For CC1CN(C(=O)c2cc(S(=O)(=O)N3CCCC3)ccc2Cl)CC(C)O1 (stereo unspecified) the results were NPR2 activator 4, NPR1 activator 2, aDG glyco act 0, HSF1 inh -1, DYRK1A inh 0 and HSF1 activator -8.
Screening CC(C)C(=O)Nc1cccc(-c2nc3ccccc3o2)c1 returned NPR2 activator 3, NPR1 activator 8, aDG glyco act 0, HSF1 inh -11, DYRK1A inh -1 and HSF1 activator -21.
For O=C(CN1C(=O)c2ccccc2S1(=O)=O)c1ccc2c(c1)OCCCO2 the results were NPR2 activator 1, NPR1 activator 6, aDG glyco act 0, HSF1 inh -88*, DYRK1A inh 7 and HSF1 activator -90.
For COc1cccc(C(=O)Nc2cccc(SC)c2)c1 the results were NPR2 activator 2, NPR1 activator 0, aDG glyco act 0, HSF1 inh 37, DYRK1A inh 15 and HSF1 activator 62*.
`O=C(c1ccc(F)cc1)c1cc2ccc(O)cc2oc1=O` gave NPR2 activator -2, NPR1 activator 4, aDG glyco act 0, HSF1 inh 5, DYRK1A inh 23 and HSF1 activator -1.
Screening CCOC(=O)c1c(C)[nH]c(C(=O)COC(=O)C2(C)CC2(Cl)Cl)c1C (stereo unspecified) returned NPR2 activator 5, NPR1 activator 10, aDG glyco act 1, HSF1 inh 21, DYRK1A inh 4 and HSF1 activator 56*.
Cc1ccc(C2CCN(C(=O)Nc3ccccc3)C2)cc1 (stereo unspecified) was read as NPR2 activator -2, NPR1 activator -6, aDG glyco act 0, HSF1 inh 24, DYRK1A inh 13 and HSF1 activator 45.
`O=C(NNC(=O)c1ccc([N+](=O)[O-])o1)c1ccccc1` gave NPR2 activator 4, NPR1 activator -1, aDG glyco act 1, HSF1 inh 2, DYRK1A inh -2 and HSF1 activator -11.
CCOC(=O)C(=Cc1ccc(Br)cc1)C(=O)OCC was read as NPR2 activator -14, NPR1 activator -57, aDG glyco act 0, HSF1 inh 113, DYRK1A inh 5 and HSF1 activator 148*.
`COc1ccc2nc(SCC(=O)NCc3ccccc3)[nH]c2c1` gave NPR2 activator -5, NPR1 activator -1, aDG glyco act 0, HSF1 inh 7, DYRK1A inh 22 and HSF1 activator 37.
`CC1(Cc2ccccc2C#N)C(=O)Nc2cc(-c3ccccc3Cl)ccc21` (stereo unspecified) gave NPR2 activator 9, NPR1 activator 13 and aDG glyco act 0.
COc1cccc(-n2c(N)c(-c3nc4ccccc4[nH]3)sc2=S)c1 was read as NPR2 activator 2, NPR1 activator 5, aDG glyco act 0, HSF1 inh -55* and HSF1 activator -66.
Cc1ccc(NC(=O)N2CCC(c3ccccc3)C2)cc1C (stereo unspecified) was read as NPR2 activator -1, NPR1 activator 0, aDG glyco act 0, HSF1 inh 38, DYRK1A inh 0 and HSF1 activator 62*.
Screening COC(=O)Nc1ccc(SCC(=O)c2ccccc2)cc1 returned NPR2 activator 1, NPR1 activator 3, aDG glyco act 0, HSF1 inh 4, DYRK1A inh 2 and HSF1 activator 23.

High-throughput results from PubChem BioAssay.
